About 320 (0.23%) of roughly 140,000 compounds were called active. Only a selection was taken, and actives are over-represented in it overall. A number with no mark means an inactive call. Cut-off read from the data, not from the text of the source: active = z-score mostly below about -2.9 (no sharp cut-off); inactive = mostly above about -1.9.

This assay deals with CapD gamma-glutamyltranspeptidase (Bacillus anthracis Ames Ancestor). As to the kind of experiment: Bacillus anthracis CapD inhibitors, primary screen, biochemical, fluorescence intensity (AID 492967). The settings on record: purified CapD enzyme, fluorescence intensity read-out; active compounds read low.
For `C=CCn1c(=S)sc2c(=O)[nH]c(C)nc21`, the z-score is -5.7 (active). Then `Cc1c(Cl)cccc1NC(=O)c1ccc(-n2cccn2)c([N+](=O)[O-])c1`, with 2.56. Next, `O=C1NC(=S)N/C1=C/c1cc(I)cc(I)c1O`: -0.725; `Cc1c(Cl)cccc1N=C1NC(=O)/C(=C/c2ccco2)S1`: -1.

With `CC(C)(C)c1ccc(S(=O)(=O)Nc2ccc3c(c2)N(S(=O)(=O)c2cccc(C(F)(F)F)c2)CC3)cc1`, the z-score is -0.6. As for `Cc1ccc2c(c1)-c1onc(C(=O)NC3CCCCC3)c1CO2`, the z-score was 3.98. Next, `Cc1ccc(Oc2cc(Oc3ccc(C)cc3)c3noc4c3c2C(=O)c2ccccc2-4)cc1`: 0.03; `O=C(OC1CCCCC1=O)c1ccc(O)cc1` (stereo not drawn): -0.295. As for `CC(C)C(=O)N=c1scc(-c2ccccc2)n1-c1ccccc1Cl`, the z-score was 0.04. Then `COc1ccc(OC)c(/C=N/NC(=O)c2cn(C)c3ccccc23)c1`, with 14.4; and `CCOc1ccc(C(=O)/C(C)=N/O)cc1`, with -1.18; and `O=C(COc1ccccc1)NCCc1nc2ccccc2n1Cc1ccccc1`, with -8.12 (active). Next, `CCOC(=O)c1ccc(NC(=O)N2CCC(CN3CCCCCC3)CC2)cc1`: -1.43; `CN(C(=O)Cn1nc(Cc2ccncc2)c2ccccc2c1=O)c1ccccc1`: 5.11; `C=CCN1CCN(C(=O)C2CC2)CC1`: 0.655. As for `COc1ccc(C(Nc2ncnc3c2ncn3C2CC=C(CO)CC2)(c2ccccc2)c2ccccc2)cc1` (stereo not drawn), the z-score is -0.275. Turning to `CCC1CCCCN1C(=O)CSc1ccc(C)cc1` (stereo not drawn), the z-score is -0.23. Next, `CC(C)NC(=O)CN1CCN(S(=O)(=O)c2cc(Cl)ccc2Cl)CC1`: -0.36; `Cc1cc(C)nc(N2CCN(C(=O)C(C)(C)C)CC2)n1`: -0.02; `CC12CCC(C(=O)Nc3ncc(Cl)cc3Cl)(CC1=O)C2(C)C` (stereo not drawn): -1.89 (active). Then `O=[N+]([O-])c1ccc(-c2ccc(-c3[nH]c(-c4cccc([N+](=O)[O-])c4)nc3-c3ccccc3)cc2)cc1`, with 0.025; and `COc1ccc2nc(SCC(=O)Nc3cc(NC(=O)CSc4nc5ccc(OC)cc5[nH]4)cc(C(=O)O)c3)[nH]c2c1`, with -1.48; and `C=CCn1cc(C=C2C(=O)N(C)C(=S)N(C)C2=O)c2ccccc21`, with 3.29. Then `CC1CCN(CC(=O)N2c3ccccc3C(C)(c3ccccc3)CC2(C)C)CC1` (stereo not drawn), with 0.18.

For the compound `Cc1cc(=O)oc2c3c(ccc12)OCN(c1ccccc1Cl)C3`, the z-score was 21.1.

On to `O=C(O)c1cc2cccnc2nc1C(F)(F)F`, for which the z-score is -0.285. Then `Cn1cc(CC(=O)Nc2ccccc2)c2ccccc21`, with -0.8; and `COc1ccc(N2CCN(c3ncnc4sc(C(=O)NCc5ccccc5OC)c(C)c34)CC2)cc1`, with -0.385.

Source of the values: PubChem BioAssay AID492967 (ICCB-Longwood Screening Facility, Harvard Medical School, 2010).
